According to PubChem BioAssay AID1851 (National Center for Advancing Translational Sciences (NCATS), 2009):
Out of some 16,000 compounds screened, about 4,000 (25%) were called active. Inconclusive results (about 26%) are left out. Calls follow the shape of the dose curve; as a rule, active = well fitted curve in the direction sought with a large enough effect; inconclusive = small, poorly fitted or top-dose-only effect, or effect the other way; inactive = no such curve, though single readings can be large or run the other way. A selection follows.

Target: Cytochrome P450 2C9 (Homo sapiens) (UniProt P11712)
Assay: Cytochrome panel assay with activity outcomes
Conditions: recombinant CYP, pro-luciferin dealkylation, luminescence, p450-cyp2c9; series mostly up to 57.1 µM; activity, negative = inhibition: at the top concentration
% is scaled to controls: 0 for no effect and ±100 for the full control effect.

Sequence of Cytochrome P450 2C9 (Homo sapiens) (P11712 whole entry, looked up): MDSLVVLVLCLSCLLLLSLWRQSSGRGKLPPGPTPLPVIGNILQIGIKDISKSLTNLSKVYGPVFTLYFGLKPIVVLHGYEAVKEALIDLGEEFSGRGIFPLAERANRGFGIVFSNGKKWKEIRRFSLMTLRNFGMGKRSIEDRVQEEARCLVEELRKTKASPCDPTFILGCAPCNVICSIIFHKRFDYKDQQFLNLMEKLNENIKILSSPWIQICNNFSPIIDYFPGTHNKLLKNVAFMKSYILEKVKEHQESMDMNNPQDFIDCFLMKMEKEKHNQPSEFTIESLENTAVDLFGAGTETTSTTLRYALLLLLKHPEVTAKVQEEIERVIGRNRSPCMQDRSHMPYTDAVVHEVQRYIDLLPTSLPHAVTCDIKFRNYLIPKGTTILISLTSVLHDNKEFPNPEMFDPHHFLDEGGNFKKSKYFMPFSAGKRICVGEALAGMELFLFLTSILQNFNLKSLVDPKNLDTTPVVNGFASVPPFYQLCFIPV

activity, negative = inhibition, inactive:
COc1cccc(OC)c1OCCCN1CCOCC1 10.6%
O=C(O)CCC(=O)Nc1ccc(C(=O)N2CCCCC2)cc1 6.15%
COc1ccc(-c2cc([C@H](O)[C@@H]3CCCCN3)c3ccccc3n2)cc1 3.54% [at 11.4 µM]
CC[C@H](C)[C@@H]1O[C@]2(CC[C@@H]1C)C[C@H]1C[C@H](CC=C(C)[C@@H](O[C@H]3C[C@H](OC)[C@H](O[C@H]4C[C@H](OC)[C@H](O)[C@H](C)O4)[C@H](C)O3)[C@@H](C)C=CC=C3CO[C@@H]4[C@@H](O)C(C)=C[C@H](C(=O)O1)[C@@]34O)O2 -17.5%
COc1ccccc1-c1nccc(NCc2cnc(C)cn2)n1 19.3% [at 2.29 µM]
CC(=O)c1c(N=CN(C)C)nc(C)nc1-c1ccccc1 -16%
C[C@@]12CCC(=O)C=C1CC[C@@H]1[C@@H]2[C@H](O)C[C@]2(C)[C@@H]1CC[C@]2(O)C(=O)COC(=O)CCC(=O)O -12.8%
Cc1noc(C)c1-c1cc(NCc2ccccc2)ncn1 24.9% [at 2.29 µM]
CC(=O)N[C@@H]1CONC1=O -5.39% [at 11.4 µM]
O=C(O)CN(CCN(CC(=O)O)CC(=O)O)CC(=O)O.[Cu] 4.98% [at 11.4 µM]
Cc1ccc(CCN2CC(C(=O)NCCN3CCCCCC3)CC2=O)cc1 (stereo unspecified) -28.6%
COc1ccc(Oc2ncc3nc(-c4cc(F)cc(F)c4)c(=O)n(C)c3n2)cc1 -7.05%
CCn1c(SCc2cccc(C)c2)nnc1-c1ccc(C)cc1 -21.7%
CCNc1ncc2nc(C)c(=O)n(C[C@H]3CCCO3)c2n1 12.2%
O=C(c1csnn1)N1CCC2(CC1)CN(c1cccc(-c3ccccc3)c1)C2 3.02%
COc1ccc(COC(=O)N/N=C2/C[C@@H](O)[C@@H](O)[C@@H]3[C@@H]4C(=O)N(c5cccc(Oc6ccccc6)c5)C(=O)[C@H]4CC[C@H]23)cc1 -15.2% [at 11.4 µM]
COc1ccc(CCN(C)CCC(=O)Nc2c(C)cc(C)cc2C)cc1OC -24.7%
CC(=O)OC[C@H]1O[C@@H](ON=C(C)C)[C@H](OC(C)=O)[C@@H](OC(C)=O)[C@H]1OC(C)=O 6.05% [at 11.4 µM]
COc1cccc(-c2nc(NCc3cccs3)c3ccccc3n2)c1 -29.3% [at 2.29 µM]
C=CC[C@@H]1C=C[C@@H](O/N=C\C[C@@H]2C=C[C@H](OC(C)=O)[C@H](COC(C)=O)O2)[C@@H](CO)O1 -4.4% [at 11.4 µM]
Clc1ccc2c(NCCNc3ccnc4cc(Cl)ccc34)ccnc2c1 -3.79% [at 11.4 µM]
C/C(=N\OC(=O)c1ccccc1F)c1nccs1 -11.6%
NC(N)=NC(N)=Nc1ccccc1 (tested in a mixture with another compound) -12.4% [at 11.4 µM]
COCCNc1nc(-c2ccc(C(=O)N(C)C)cc2)nc2ccccc12 -2.68% [at 2.29 µM]
CC(=O)Nc1c(C(=O)N2CCOCC2)cnn1-c1ccc(C)c(C)c1 17.7%
Cc1ccccc1-c1cc(NCCN2CCOCC2)ncn1 18.6% [at 2.29 µM]
Oc1ccc([C@@H]2CNCCc3c2cc(O)c(O)c3Cl)cc1 -2.43%
CCOC(=O)CC1C(=O)NCCN1S(=O)(=O)c1ccc(Cl)c(Cl)c1 (stereo unspecified) 149%
COC(=O)C/C=C\[C@@H](C)[C@@H](/C=N\OC[C@@H](O)COCc1ccco1)NS(=O)(=O)c1ccc(C)cc1 -14.9% [at 11.4 µM]
O=C(c1cc(Cl)c(=O)n(Cc2ccc(Cl)cc2)c1)N1CCOCC1 -22.2%
O=C(O)c1nn(-c2ccccc2)nc1-c1nn(-c2ccccc2)nc1C(=O)O -0.0182%
CN(Cc1ccco1)c1ncncc1-c1cccc(C#N)c1 2.42% [at 2.29 µM]
N=C(C[C@@H](O)COc1ccccc1-c1ccccc1)N1CCCCC1 -27.4%
C/C(=N\NC(=O)c1cccc(Br)c1)c1ccc(Br)cc1 -20.4%
Cc1ccnc(N)c1 28.1%
O=C(O)c1nnsc1-c1csnn1 -13.9% [at 11.4 µM]
Cc1cc(C)nc(Nc2n[nH]c(COc3ccc4ccccc4c3)n2)n1 -13.6%
Cc1noc(C)c1-c1ccc2ncnc(N(C)C)c2c1 10.9% [at 2.29 µM]
COc1ccc(CCC(C)NC2C3CC4CC(C3)CC2C4)cc1 (stereo unspecified) -9.44%
C=C(C)CN(CC#N)CC(=C)C 11% [at 11.4 µM]
COc1cc2c(cc1OC)[C@H](c1ccccc1)CN(C)CC2 -23.8%
CS(=O)(=O)Nc1cccc(-c2ccc3ncnc(Nc4ccc(F)cc4)c3c2)c1 -7.12% [at 2.29 µM]
N[C@H](C(=O)O)[C@@H](O)c1cnc[nH]1 20.3% [at 11.4 µM]
CNc1nc(-c2ccccc2C(F)(F)F)nc2ccccc12 19.6% [at 2.29 µM]
COC(=O)Nc1nc2ccc(SC(C)C)cc2[nH]1 -5.69% [at 25.6 µM]
CCOC(=O)c1[nH]c2ccc(Cl)cc2c1-c1ccccc1 -19.7%
c1cncc(CNc2cc(-c3ccoc3)ncn2)c1 2% [at 2.29 µM]
CCn1c(O)c(/C=N/N=C2CCCC2)c2ccc(C3=NNC(=O)CC3)cc21 2.05%
C[C@H](N)C(=O)O 10.4%
Cn1c(=O)c2[nH]c(CCC(=O)O)nc2n(C)c1=O 24.4% [at 11.4 µM]
COc1ccc2c(Cl)c(-c3nnco3)sc2c1 -29%
COC(=O)N1CCC2(CC1)CCN(c1cccc(-c3ccccc3)c1)CC2 10.7%
Nc1nc2c(c(=O)[nH]1)CN(CCCN1CCOCC1)CN2 11% [at 11.4 µM]
C=CC[N+]1(CC#CCOC(c2ccccc2)c2ccccc2)CCOCC1 -4.98%
CS(=O)(=O)N1CCC2(CCCN(c3ncccn3)C2)CC1 -13.1%
CN(C)CCNC(=O)Cn1nc(-c2ccc(Cl)cc2)ccc1=O 20.5%
COc1ccc(NC(=O)N2CC3(CCN(C(=O)c4csnn4)CC3)C2)cc1 9.55%
COC(=O)[C@]1(C)CCC(c2ccc(C)cc2)=C(CC(=O)O)C1 3.21% [at 11.4 µM]
CN(Cc1ccco1)c1nc(-c2ccc3c(c2)OCO3)nc2ccccc12 -18.1% [at 2.29 µM]
CCC(=O)Nc1ccc(C(=O)NNC(=O)c2cccs2)cc1 11.9%
CCCC(=O)n1nc(-c2cccnc2)nc1N -36.4%
CC1CCN(CC[C@@H]2CCCN2S(=O)(=O)c2cccc(O)c2)CC1 -6.49%
Cc1ccc(-n2c3c(c(=O)[nH]c2=O)C(NS(=O)(=O)c2ccc(C)cc2)(C(F)(F)F)C(=O)N3)cc1 (stereo unspecified) -22.2%
O=C(O)C1CCCN1C(=O)OCc1ccccc1 (stereo unspecified) -14.5%
CC1(C)OC(=O)C(=CNc2cccc(O)c2)C(=O)O1 27.7%
COc1cc(OC)c2c(c1)C(=O)c1cc(OC)cc(OC)c1C2=O -2.23%
Cc1ccc(C(=O)Nc2cc3c(oc2=O)CCCC3=O)cc1 -13.2%

AC50, active:
COc1ccc(OC)c(NC(=O)CC(Cc2ccccc2OC)C(=O)O)c1 (stereo unspecified) 2.24 µM
O=C(COC(=O)c1cccc(S(=O)(=O)N2CCOCC2)c1)Nc1nc(-c2ccccc2Cl)cs1 4.47 µM
CC(=O)c1ccc(-n2c(CCC(=O)O)ccc2-c2cccs2)cc1 14.1 µM
O=S(=O)(c1ccccc1)N1CCCC1c1nc2ccccc2s1 (stereo unspecified) 12.6 µM
CCOc1ccc(C(=O)Nc2cnn(Cc3ccc(Cl)c(Cl)c3)c2)cc1 17.8 µM
CCN(CC)C(=O)C1CCCN(c2ccc([N+](=O)[O-])cc2/C=N/NC(=O)c2ccc([N+](=O)[O-])cc2)C1 (stereo unspecified) 12.6 µM
COc1cccc(N(C(=O)Cn2nnc(-c3ccc(C)cc3)n2)C(C(=O)NC(C)(C)C)c2c[nH]c3ccccc23)c1 (stereo unspecified) 5.01 µM
CNc1ncnc2ccc(-c3cccc(OC)c3)cc12 0.501 µM
CCOC(=O)c1c(NC(=O)CSc2nnnn2C)sc(C)c1C 22.4 µM
Cc1cc(C(=O)N/N=C/c2cccc(OC(=O)c3ccco3)c2)n[nH]1 11.2 µM
S=C1N[C@H](c2ccccc2)N[C@H](c2ccccc2)S1 2 µM
Oc1c(C(O)(c2ccccc2)c2ccc3ccccc3c2O)ccc2ccccc12 0.794 µM
CCOC(=O)c1c(CC(C)C)csc1NC=O 10 µM
CCCCC#Cc1ccccc1CC(=O)Nc1ccccc1 2.51 µM
O=C(Cn1cnc2ccccc21)NC(c1ccccc1)c1ccccc1 15.8 µM
Cc1c(Cl)c([N+](=O)[O-])nn1Cc1ccc(C(=O)N/N=C\c2cc(Cl)ccc2O)o1 3.98 µM
COc1ccc(/C=N/NC(=O)c2ccccc2)cc1CN1CCN(c2ccc(F)cc2)CC1 11.2 µM
CO/N=C(/CNC(=O)c1ccc(Cl)cc1Cl)c1ccc(Cl)cc1 1.12 µM
COc1ccc(/C=C/C(=O)Nc2ccccc2C(=O)N2CCCC2)cc1 15.8 µM
CC1(C)Cc2c(C#N)c(SCc3ccccc3)nc(N3CCOCC3)c2CO1 0.708 µM
Cc1ccc(-n2c(O)c(/C=N/n3cnnc3)c3ccccc3c2=O)cc1 0.794 µM
Cc1ccc(Cl)cc1N1CCN(S(=O)(=O)c2ccc3c(c2)OCCO3)CC1 2.82 µM
CC(C)C(C(=O)O)N1C(=O)/C(=C/C=C/c2ccco2)SC1=S (stereo unspecified) 6.31 µM
CCSC1=C(C#N)C2(CCCCC2)C(C#N)=C(N)N1 2.82 µM
Cc1ccc2nc(N/N=C/c3ccccc3C#N)nc(-c3ccccc3)c2c1 7.08 µM
CCC(=O)Nc1ccccc1C(=O)OCC(=O)c1ccccc1 0.631 µM
CCOC(=O)c1c2ccc(OCC(=O)N/N=C/c3ccc(Cl)cc3)cc2n2ccccc12 6.31 µM
COc1ccc(Nc2ncc3c(n2)CC(c2ccc(C)cc2)CC3=O)cc1 (stereo unspecified) 5.01 µM
C/C(=N\OC(=O)NC1CCCCC1)c1sc(-c2ccccc2)nc1C 11.2 µM
CCn1c(SCC(=O)Nc2ccc3c(c2)OCCO3)nc2c(c1=O)SC(C)C2 (stereo unspecified) 2 µM
CC(C)Cn1c(-c2ccc(Cl)cc2)cnc1SCC(=O)N1CCOCC1 14.1 µM
O=C(C1=C(O)C(=O)N(Cc2ccco2)C1c1ccccc1)c1cccs1 (stereo unspecified) 8.91 µM
O=C(c1ccccc1)c1nc2ccccc2n(CCCn2c(=O)c(C(=O)c3ccccc3)nc3ccccc32)c1=O 0.2 µM
COC(=O)c1cc2c(ccn2-c2ccc(F)cc2)n1CC(C)C 10 µM
